A selection: hits, their analogues and other compounds. The true share with any hit is near 2%.
HTT cytoprotect: Huntington cell model cytoprotection by ATP luminescence. 0.14% of 230,000 active. Potency, µM (top dose mostly 56.4 µM), without a hit: cytoprotection (ATP increase), usual class: activators. PC12 HTT-Q103 induced, cytoprotection, ATP luminescence, 40 h; also: potency is read from the fitted curve at half-maximal effect; % of control where 0% means no effect; nearly all actives have a fitted effect of over 45% in size
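PC12 cells stably carrying ecdysone-inducible Htt exon 1 (Q103)–GFP were induced with 100 nM tebufenozide (final) alongside library compounds in a dose series. Cytoprotection was scored as retained ATP by ATPlite luminescence.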
JMJD2E inh: inhibitors of human JMJD2E histone demethylase. B2RXH2. JMJD2E catalytic domain, FDH-coupled NADH fluorescence (FDH is formaldehyde dehydrogenase). Potency, µM (series often up to 57.1 µM), for inactives: at the top dose activity change, negative = inhibition, usual class: inhibitors. 1.6% of 230,000 active. AID 2147; active = well fitted inhibition curve with a large enough effect, not every such curve was filed as active; inconclusive = small, poorly fitted or top-dose-only effect, or another doubt; inactive = no such curve, though single readings can be large or run the other way;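 also: potency is read from the fitted curve at half-maximal effect; 0% = wells with enzyme and -100% = buffer wells without enzyme; nearly all actives have a fitted effect of over 50% in size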
Target sequence (B2RXH2 1-337 limits assumed): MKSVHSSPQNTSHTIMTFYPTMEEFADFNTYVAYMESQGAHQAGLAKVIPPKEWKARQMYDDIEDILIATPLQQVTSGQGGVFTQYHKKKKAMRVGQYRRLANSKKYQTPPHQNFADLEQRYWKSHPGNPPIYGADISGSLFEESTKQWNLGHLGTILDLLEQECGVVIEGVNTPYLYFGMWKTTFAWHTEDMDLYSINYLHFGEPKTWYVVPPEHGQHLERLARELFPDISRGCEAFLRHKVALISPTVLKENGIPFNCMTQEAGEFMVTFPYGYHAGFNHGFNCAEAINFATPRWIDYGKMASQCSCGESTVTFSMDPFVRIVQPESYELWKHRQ
TRb-SRC2 inh: disrupts binding of human TR beta to SRC2 | P10828 | TRbeta-SRC2 peptide binding, fluorescence polarization; receptor liganded with 1 µM T3 | Potency, µM (top dose mostly 106 µM), for inactives: top-dose activity change, negative = inhibition, hits mostly inhibitors | 0.065% of 280,000 active | AID 1469;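 also: potency is read from the fitted curve at half-maximal effect; plate controls were bound peptide for no effect and peptide without receptor for full effect; nearly all actives have a fitted effect of over 50% in size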
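Decrease in fluorescence polarization of 20 nM Texas Red SRC2 coactivator peptide flagged inhibition of its binding to 0.6 uM TRb LBD; 1 uM T3 included, incubation 5 hr, ex 555/em 632 nm.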
TexasRed fluor: Texas Red fluorescence interference in TRb-SRC2 counter-screen. Potency, µM (highest dose often 106 µM), without a hit: at the highest dose fluorescence change, negative = quenching. 0.29% of 280,000 active. AID 1479. TRb/SRC2 Texas Red total fluorescence interference; active = well fitted curve in either direction with a large enough effect; inconclusive = small, poorly fitted or top-dose-only effect; also: potency is read from the fitted curve at half-maximal effect; % is scaled to controls: 0 for no effect and ±100 for the full control effect
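Human TRβ ligand-binding domain (0.6 uM) and Texas Red SRC2 peptide (20 nM) in Tris buffer with 1 uM T3 and 5% DMSO were incubated with pinned compound for 5 hr at ambient temperature. Total fluorescence was computed as S + 2P (555/632 nm).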
HttQ103 aggreg: mutant huntingtin aggregation inhibition; Potency, µM (top dose mostly 46.1 µM), without a hit: at the top dose activity change, negative = inhibition, most hits filed as inhibitors; AID 1688; 1.1% of 220,000 active; PC12 HttQ103-GFP aggregates, Acumen cytometry, 40 h; also: potency is read from the fitted curve at half-maximal effect; % is scaled to controls: 0 for no effect and ±100 for the full control effect; nearly all actives have a fitted effect of over 60% in size
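PC12 cells with ecdysone-inducible HTT exon1 Q103-GFP, induced by 100 nM tebufenozide, given compounds in a concentration series. GFP aggregates (1–25 um, 6 SD above background) counted in lysates by laser-scanning cytometry, 488 nm excitation.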
Coupling enz: coupling enzyme interference in Giardia aldolase counter-screen | coupling enzyme system counterscreen, AmpLite Red fluorescence | activity change, negative = inhibition, % at 58.2 µM, hits read low | 0.67% of 290,000 active; in the data active = activity change below about -30%; also: % is scaled to controls: 0 for no effect and ±100 for the full control effect
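Final compound at 57.5 uM, incubated 10 min at RT with coupling enzyme reagent (glyceraldehyde-3-phosphate), then 20 min with substrate and AmpLite Red detection. Fluorescence read at 525/598 nm; tests interference with the coupling assay, not aldolase inhibition.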
The depositor's hits bear a star; ? = inconclusive; nt = not tested or not shown; ! = not confirmed by another sample; [ ] = dose if it differs, or a comment. Unless noted, calls follow the shape of the dose curve; as a rule, active = well fitted curve in the direction sought with a large enough effect; inconclusive = small, poorly fitted or top-dose-only effect, or another doubt; inactive = no such curve, though single readings can be large; an effect the other way counts as inactive or inconclusive.

SMILES | HTT cytoprotect | JMJD2E inh | TRb-SRC2 inh | TexasRed fluor | HttQ103 aggreg | Coupling enz
COc1cccc(Cn2c(=O)c(-c3ccc(Cl)cc3)nc3cnc(OC)nc32)c1 | -18% | nt | nt | nt | nt | -1
O=C1COc2ccc(-c3cc(-c4ccccc4)c4c(n3)-c3ccccc3OC4)cc2N1 | nt | nt | 6% | 3% | nt | nt
CC(=O)N(C(C)=O)c1ncc2c([nH]c3ccccc32)c1C#N | -5% | ? | -5% | -3% | 3.2µM* | -1
Cn1c(C(=O)N2CCCC2)cc2c(=O)n(C)c3ccccc3c21 | -25% | -17% | -4% | -2% | -8% | 5
CCCOc1ccc(N2C(=O)CC(N(Cc3ccc(OC)cc3)C(=S)Nc3ccccc3)C2=O)cc1 (centres undefined) | 1%[10 µM] | -1% | 9% | 7% | 7% | -8
CCCCCCn1c2c(c(=N)c3c1CCC3)CCC2 | -17%[0.074 µM] | -2% | -2% | 6% | 1.8µM* | 1
Cc1cccc(-n2nnc(-c3nc(-c4cccs4)no3)c2N)c1C | nt | nt | 3% | 2% | nt | nt
CC(=O)c1ccc(-n2cc(-c3ccc(C(C)(C)C)cc3)[n+]3c2SCCC3)cc1 | -49% | 2% | -7% | 0% | 10µM* | -2
Cc1nc2c(O)cccc2cc1CO | 5%[10 µM] | 3% | 0% | -5% | -3%[9.22 µM] | -37*
CC(C)N(C(=O)Nc1ccc2nccnc2c1)C(C)C | -25% | ? | -1% | -1% | -17% | -39*
O=C(CNC(=O)C(c1ccccc1)c1ccccc1)N/N=C/c1ccc(O)cc1O | -20%[10 µM] | 20µM* | -1% | 1% | -27%[9.22 µM] | 3
CN(C)Cc1ccccc1-c1ccc2ncnc(N3CCOCC3)c2c1 | -2% | -1% | -3% | -1% | nt | -5
CC1CCN(c2ccc(-c3cccc(NS(=O)(=O)c4ccc(F)cc4F)c3)nn2)CC1 | nt | nt | -19% | 8.9µM*[quencher] | nt | nt
COc1ccc2ccccc2c1C(=O)/C=C\c1ccoc1 | nt | 25µM* | 10% | -13% | ? | -26
O=c1c2ccccc2nc(N/N=C/c2c(O)ccc3ccccc23)n1O | -87%[10 µM] | 11µM* | -1% | -13% | ? | -22
Cc1nn(-c2ccccc2)c2nc(C3CC3)cc(C(=O)Nc3ccccc3F)c12 | nt | nt | 6% | 0% | nt | nt
C=CCc1cc(C(=O)N2CCCCC2)ccc1O | 10%[1.9 µM] | 3% | -6% | -5% | 22µM* | 1
CN1CCCc2cc(C=O)ccc21 | 9%[1.9 µM] | -4% | -18% | 2% | -7% | -4
CCOC(=O)c1cc(CC)sc1/N=C/c1c(O)ccc2ccccc12 | 8%[10 µM] | ? | ? | ? | 29% | -34*
Cc1ccc(C(=O)c2cncc(Br)c2)cc1 | 13% | 1% | 3% | 2% | 14µM* | 2
c1cnc(N2CCN(c3ncnc4c3oc3ccccc34)CC2)nc1 | -19%[0.074 µM] | -3% | 5% | 1% | -1% | 4
O=C(NNc1c2ccccc2nc2ccccc12)c1ccccc1O | 9%[10 µM] | ? | 4%[53 µM] | -14%[53 µM] | -16% | 0
Cc1nnc2n1N=CC=C(c1ccccc1)S2 | 16µM* | 3% | -1% | 0% | nt | 0
Cc1cc2c(c(=O)o1)[C@H](O)[C@H]1O[C@@H]1C2=O | ? | nt | 0%[11.2 µM] | 0%[11.2 µM] | nt | 1
Clc1ccc2[nH]c3c(N4CCC5(CC4)OCCO5)ncnc3c2c1 | -98% | ? | -16% | -4% | 8.9µM* | -4
SMILES | HTT cytoprotect | JMJD2E inh | TRb-SRC2 inh | TexasRed fluor | HttQ103 aggreg | Coupling enz
Clc1ccc(OCCSCc2nc3ccccc3[nH]2)cc1 | 14%[10 µM] | -5% | 7% | -3% | 7.1µM* | 4
O=c1[nH]c(Nc2ccc(F)cc2)cc2ccccc12 | -10% | ? | ? | 3% | 29% | -34*
CCN(CC)S(=O)(=O)c1ccc2c(c1)N(CC(=O)Nc1c(C)cc(C)cc1C)C(=O)C1CCCN21 (centres undefined) | nt | nt | -5% | 0% | nt | nt
N#C/C(=C(/O)c1ccc(-c2cccc([N+](=O)[O-])c2)o1)c1nc2ccccc2s1 | -136% | 0% | 4% | -9% | 11µM* | -2
C/C=C/OC(=O)NC(c1ccccc1)[C@@]1(C(=O)OC)CCCC1=O (some centres undefined) | -12%[10 µM] | nt | 3%[11.2 µM] | -5%[11.2 µM] | nt | 0
CCC(=O)N1Cc2ccccc2-c2ccccc2C1=O | 3%[0.074 µM] | ? | -2% | -2% | 5.6µM* | 1
Cc1cc(C)cc(NC(=O)C(Cc2ccccc2)N2Cc3ccccc3C2=O)c1 (centres undefined) | nt | nt | -6% | -16% | nt | nt
COc1cc(OC)c2cc(C(=O)N/N=C/c3cccc(OC)c3O)[nH]c2c1 | -37%[10 µM] | 10µM* | 3% | -18% | -41%[9.22 µM] | 0
N#C/C(=C\c1cc(Cl)cc(Cl)c1)c1cccnc1 | -30% | nt | 8% | -1% | nt | nt
N[C@H](C(=O)O)[C@H](O)C(=O)O | -12% | 13µM*! | 1% | -18% | nt | -2
C#CCn1c(=NC(=O)c2ccc(S(=O)(=O)N3CCc4ccccc4C3)cc2)sc2cc(S(N)(=O)=O)ccc21 | -36%[10 µM] | 6.3µM* | 7% | 0% | 10µM* | 0
O=C(O)CSc1c2c(nc3cc(C(=O)NCCN4CCOCC4)ccc13)CCC2 | -6%[10 µM] | -21% | -12% | 50µM*[fluorescent] | -6%[9.22 µM] | -5
